# According to PubChem BioAssay (NCATS):
# Inconclusive results are not listed. Entries that show only a call come without a potency. A number with no mark means an inactive call. Activity calls are given as the source filed them. Calls follow the shape of the dose curve; as a rule, active = well fitted inhibition curve with a large enough effect; inconclusive = small, poorly fitted or top-dose-only effect; inactive = flat fitted curve, though single readings scatter.
# How the values were obtained:
# [1] = qHTS profiling for inhibitors of Plasmodium falciparum proliferation (AID 504749); also: nearly all actives have a fitted effect of over 60% in size; conditions: P. falciparum in erythrocytes, SYBR Green DNA, 72 h
# Method in brief: (§1)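 SYBR Green fluorescence of parasite DNA, read after lysis and overnight dark incubation, measured growth over 72 h in erythrocyte culture at 0.3% parasitemia and 2.5% hematocrit. Data normalised to DMSO and 0.29 uM artemisinin, with plate-drift correction.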
# 3D7 = experiment: as above; conditions: P. falciparum in erythrocytes, SYBR Green DNA, 72 h; series mostly up to 28.7 µM
# Method in brief: as §1
# 7G8 = experiment: as above; conditions: P. falciparum in erythrocytes, SYBR Green DNA, 72 h; series mostly up to 28.7 µM
# Method in brief: as §1
# AA1029 = experiment: as above; conditions: P. falciparum in erythrocytes, SYBR Green DNA, 72 h; series mostly up to 28.7 µM
# Method in brief: as §1
# AS120 = experiment: as above; conditions: P. falciparum in erythrocytes, SYBR Green DNA, 72 h; series mostly up to 28.7 µM
# Method in brief: as §1
# ATS189 = experiment: as above; conditions: P. falciparum in erythrocytes, SYBR Green DNA, 72 h; series mostly up to 28.7 µM
# Method in brief: as §1
# ATS95 = experiment: as above; conditions: P. falciparum in erythrocytes, SYBR Green DNA, 72 h; series mostly up to 28.7 µM
# Method in brief: as §1
# C2A = experiment: as above; conditions: P. falciparum in erythrocytes, SYBR Green DNA, 72 h; series mostly up to 28.7 µM
# Method in brief: as §1
# CP185 = experiment: as above; conditions: P. falciparum in erythrocytes, SYBR Green DNA, 72 h; series mostly up to 28.7 µM
# Method in brief: as §1
# [2] = at 28.7 µM (top of the series), parasite line A
# [3] = at 28.7 µM (top of the series), parasite line B
# Potency is read from the fitted curve at half-maximal effect.
Compound,"activity, negative = inhibition [1, 2] [%]","activity, negative = inhibition [1, 3] [%]",Potency (3D7),Potency (7G8),Potency (AA1029),Potency (AS120),Potency (ATS189),Potency (ATS95),Potency (C2A),Potency (CP185),Potency ([1]; parasite line A),Potency ([1]; parasite line B),"activity, negative = inhibition ([1]; at 12.8 µM (top of the series), parasite line A) [%]","activity, negative = inhibition ([1]; at 12.8 µM (top of the series), parasite line B) [%]"
Oc1ccccc1C=NCc1ccccc1,2.18,-16.9,inactive,inactive,inactive,inactive,inactive,inactive,inactive,inactive,,,,
CCN(CC)CCNC(=O)COc1ccc(OC)cc1,19.5,3.1,inactive,inactive,inactive,inactive,inactive,inactive,inactive,inactive,,,,
O[C@@H](c1cc(C(F)(F)F)nc2c(C(F)(F)F)cccc12)[C@H]1CCCCN1,,,35.5 nM (active),7.9 nM (active),11.2 nM (active),20 nM (active),28.2 nM (active),28.2 nM (active),70.8 nM (active),79.4 nM (active),31.6 nM (active),12.6 nM (active),,
CCCCCCCCNC(C)C(O)c1ccc(SC(C)C)cc1 (stereo not given),,,794 nM (active),100 nM (active),1000 nM (active),891 nM (active),631 nM (active),1260 nM (active),891 nM (active),891 nM (active),1260 nM (active),562 nM (active),,
CCCCCCCCOc1ccc(C(=O)c2ccccc2)c(O)c1,16.4,14.5,inactive,inactive,inactive,inactive,inactive,inactive,inactive,inactive,,,,
NC(=S)N/N=C/c1cccnc1,13.2,8.73,inactive,inactive,inactive,inactive,inactive,inactive,inactive,inactive,,,,
CCOc1ccccc1OCCN[C@H](C)Cc1ccc(OC)c(S(N)(=O)=O)c1,7.23,1.02,inactive,inactive,inactive,inactive,inactive,inactive,inactive,inactive,,,,
CCCCCCCCCCCCCC[N+](C)(C)Cc1ccccc1,,,3550 nM (active),2240 nM (active),6310 nM (active),7080 nM (active),7080 nM (active),7080 nM (active),3980 nM (active),6310 nM (active),4470 nM (active),7940 nM (active),,
C/C=C/c1ccc(O)c(OC)c1,3.92,-10.3,inactive,10000 nM (active),inactive,inactive,inactive,inactive,inactive,inactive,,,,
O=C(O)P(=O)(O)O,3.96,-2.94,inactive,inactive,inactive,inactive,inactive,inactive,inactive,inactive,,,,
Cc1nc(-c2ccc(Cl)cc2)oc1COC(C)(C)C(=O)O,9.36,9.87,inactive,inactive,inactive,inactive,inactive,inactive,inactive,inactive,,,,
Cc1cc(C)cc(OCC2CNC(=O)O2)c1 (stereo not given),-4.76,4.34,inactive,inactive,inactive,inactive,inactive,inactive,inactive,inactive,,,,
CCCCN=C(N)N=C(N)N,-1.88,0.415,inactive,inactive,inactive,inactive,inactive,inactive,inactive,inactive,,,,
N#CCC(=O)NN,10.6,7.8,inactive,inactive,inactive,inactive,inactive,inactive,inactive,inactive,,,,
Nc1nc(N)c(-c2ccccc2)s1,18.4,11.9,inactive,inactive,inactive,inactive,inactive,inactive,inactive,inactive,,,,
Nc1nc(-c2ccccc2)c(Br)c(=O)[nH]1,-7.1,1.53,inactive,inactive,inactive,inactive,inactive,inactive,inactive,inactive,,,,
O=C(Nc1ccc([N+](=O)[O-])cc1)Nc1ccc([N+](=O)[O-])cc1,3.88,-6.66,7080 nM (active),1410 nM (active),inactive,inactive,inactive,inactive,inactive,inactive,,,,
FC1(F)C(F)(F)C(F)(F)C2(F)C(F)(F)C(F)(F)C(F)(F)C(F)(F)C2(F)C1(F)F (stereo not given),5.48,12.9,inactive,inactive,inactive,inactive,inactive,inactive,inactive,inactive,,,,
CCCCNC(=O)NS(=O)(=O)c1ccc(N)cc1,5.61,12.3,inactive,inactive,inactive,inactive,inactive,inactive,inactive,inactive,,,,
CC(C)Cc1ccc(CC(=O)O)cc1,5.78,6.05,inactive,inactive,inactive,inactive,inactive,inactive,inactive,inactive,,,,

Compound,"activity, negative = inhibition [1, 2] [%]","activity, negative = inhibition [1, 3] [%]",Potency (3D7),Potency (7G8),Potency (AA1029),Potency (AS120),Potency (ATS189),Potency (ATS95),Potency (C2A),Potency (CP185),Potency ([1]; parasite line A),Potency ([1]; parasite line B),"activity, negative = inhibition ([1]; at 12.8 µM (top of the series), parasite line A) [%]","activity, negative = inhibition ([1]; at 12.8 µM (top of the series), parasite line B) [%]"
CC(=O)NO,-5.99,17.5,inactive,inactive,inactive,inactive,inactive,inactive,inactive,inactive,,,,
O=C(Nc1ncc([N+](=O)[O-])s1)c1cccs1,5.2,-2.66,inactive,inactive,inactive,inactive,inactive,inactive,inactive,inactive,,,,
COc1ccc(/C=N/NC(=O)c2ccncc2)cc1OC,6.74,9.47,inactive,inactive,inactive,inactive,inactive,inactive,inactive,inactive,,,,
c1ccc(-c2nc[nH]c2-c2ccccc2)cc1,7.29,-4.58,inactive,inactive,inactive,inactive,inactive,inactive,inactive,inactive,,,,
CCc1oc2ccccc2c1C(=O)c1cc(I)c(O)c(I)c1,-1.64,-5.21,inactive,inactive,inactive,inactive,inactive,inactive,inactive,inactive,,,,
Cc1cc(NS(=O)(=O)c2ccc(N)cc2)nc(C)n1,9.36,5.66,inactive,inactive,inactive,inactive,inactive,inactive,inactive,inactive,,,,
NC(N)=NCc1cccc(I)c1,-25.5,-23.4,inactive,inactive,inactive,inactive,inactive,inactive,inactive,inactive,,,,
COc1cc(C(=O)N2CCCCCCC2)cc(OC)c1OC,22.3,22.7,inactive,inactive,inactive,inactive,inactive,inactive,inactive,inactive,,,,
CC(C)(C)NC[C@H](O)COc1cccc2c1CCCC2=O,,,inactive,inactive,inactive,inactive,inactive,inactive,inactive,inactive,,,5.04,7.33
CCCCCCCCCCCCSCCOCCO,9.57,14.6,inactive,inactive,inactive,inactive,inactive,inactive,inactive,inactive,,,,
CC(C)Nc1cccnc1N1CCN(C(=O)c2cc3cc(NS(C)(=O)=O)ccc3[nH]2)CC1,-10.7,24,inactive,12600 nM (active),inactive,inactive,inactive,inactive,inactive,inactive,,,,
CC(=O)Oc1ccc(C)cc1,9.31,10.5,inactive,inactive,inactive,inactive,inactive,inactive,inactive,inactive,,,,
NS(=O)(=O)c1ccc(Cl)c(S(N)(=O)=O)c1,8.67,14.1,inactive,inactive,inactive,inactive,inactive,inactive,inactive,inactive,,,,
CCN(CC)CCNc1ccc(CO)c2sc3ccccc3c(=O)c12,,,2000 nM (active),2000 nM (active),2240 nM (active),1000 nM (active),794 nM (active),2000 nM (active),794 nM (active),1000 nM (active),1780 nM (active),3550 nM (active),,
CCc1ccc(C(=O)C(C)CN2CCCCC2)cc1 (stereo not given),2.55,6.09,inactive,inactive,inactive,inactive,inactive,inactive,inactive,inactive,,,,
CC(=O)NC(=O)c1ccccc1O,-1.16,7.59,inactive,inactive,inactive,inactive,inactive,inactive,inactive,inactive,,,,
OC[C@H]1O[C@@H]2O[C@H]3[C@H](O)[C@@H](O)[C@@H](O[C@H]4[C@H](O)[C@@H](O)[C@@H](O[C@H]5[C@H](O)[C@@H](O)[C@@H](O[C@H]6[C@H](O)[C@@H](O)[C@@H](O[C@H]7[C@H](O)[C@@H](O)[C@@H](O[C@H]8[C@H](O)[C@@H](O)[C@@H](O[C@H]1[C@H](O)[C@H]2O)O[C@@H]8CO)O[C@@H]7CO)O[C@@H]6CO)O[C@@H]5CO)O[C@@H]4CO)O[C@@H]3CO,8.7,8.53,inactive,inactive,inactive,inactive,inactive,inactive,inactive,inactive,,,,
CC(=O)N[C@@H](CCC(=O)O)C(=O)O,4.59,2.94,inactive,inactive,inactive,inactive,inactive,inactive,inactive,inactive,,,,
CCc1oc2ccccc2c1C(=O)c1cc(Br)c(O)c(Br)c1,-3.41,-11.9,inactive,inactive,inactive,inactive,inactive,inactive,inactive,inactive,,,,
